High-throughput results deposited in PubChem by several laboratories.
Platelet DG rel = platelet dense granule release activity; 0.22% of 300,000 active; human platelet-rich plasma, SFLLRN dense granule ATP release, luminescence; inhibition, %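 (compounds screened at 7.5 µM in platelet-rich plasma)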; AID 1663;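 active means mean replicate score, as percent of positive control, at or above 50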
HSF1 inh = HSF1 inhibition; NIH3T3-HGL HSE-luciferase, MG132-induced, luminescence 8 h; hits give low values; activity change, negative = inhibition, % at 7.5 µM (by protocol); 0.77% of 300,000 active;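 active means more than half of replicate wells show activity change below -50%, luminescence cut by over half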;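 further: luciferase reports HSF-1 transcriptional activity via heat shock element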
dFosB act = activators of mouse delta FosB homodimer; P13346; purified delta FosB, TAMRA-CDK5 oligo fluorescence polarization; percent of positive-control signal above neutral wells; activation, % at 25 µM; 0.99% of 340,000 active;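 active means mean activation above about 17%, with every replicate also reaching it, limit read from the data, passing the limit was not always enough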
Target sequence (P13346 whole entry, looked up): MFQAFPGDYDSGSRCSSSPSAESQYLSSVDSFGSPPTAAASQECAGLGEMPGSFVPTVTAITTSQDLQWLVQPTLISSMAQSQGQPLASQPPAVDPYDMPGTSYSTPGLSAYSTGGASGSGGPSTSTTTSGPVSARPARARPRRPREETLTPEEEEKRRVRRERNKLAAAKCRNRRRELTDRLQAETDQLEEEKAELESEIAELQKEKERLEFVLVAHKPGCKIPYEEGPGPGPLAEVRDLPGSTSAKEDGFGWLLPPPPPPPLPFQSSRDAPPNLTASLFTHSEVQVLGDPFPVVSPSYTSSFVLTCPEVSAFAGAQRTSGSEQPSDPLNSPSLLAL
MPTP block = permeability transition pore inhibition; isolated mouse mitochondria, Ca2+ swelling absorbance, 30 min; inhibition, % at 10 µM; 1.4% of 360,000 active; AID 602449;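 active means inhibition of 50% or more, scaled per plate between neutral and stimulator controls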
HSP90 refold inh = HSP90 refolding inhibition in rabbit reticulocyte lysate; luciferase refolding luminescence, 3 h; 0.91% of 290,000 active; AID 1789; inhibition, % at 5.6 µM;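 active means inhibition above the screen-wide mean plus 3 SD, computed separately per campaign, cut at about 16% in these data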;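 further: inhibitors lower the luminescence because luciferase stays unfolded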
HSF1 activator = increases HSF-1 driven luciferase reporter signal; NIH3T3-HGL HSF-1 luciferase reporter, MG132, 8 h; 100% = twice DMSO control signal; activation, % at 9 µM; 1.7% of 300,000 active; AID 504408;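 active means mean replicate activation of at least 50% with a set share of replicates each reaching 50%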
A number is an active result. This is a sample that favours compounds with a hit; in the whole collection about 4.9% have one here.

What do the screens show for `O=C(CCc1ccccc1)Nc1ccc2ccccc2n1`?
Platelet DG rel: inactive; HSF1 inh: inactive; dFosB act: inactive; MPTP block: inactive; HSP90 refold inh: inactive; HSF1 activator: 92

How did COc1cccc(NS(=O)(=O)c2ccc(C)c(C(=O)N3CCCCC3)c2)c1 do in these assays?
Platelet DG rel: inactive; HSF1 inh: inactive; dFosB act: inactive; MPTP block: inactive; HSP90 refold inh: inactive; HSF1 activator: inactive

Results for Cc1ccc(NC(=O)C2(S(=O)(=O)c3ccc(Cl)cc3)CC2)cc1 ?
Platelet DG rel: inactive; HSF1 inh: inactive; dFosB act: inactive; MPTP block: inactive; HSP90 refold inh: inactive; HSF1 activator: inactive

Results for COc1cc(Cl)ccc1OCc1cc(C(=O)NC(C)Cc2cnccn2)no1 (stereo not drawn) ?
Platelet DG rel: inactive; HSF1 inh: inactive; dFosB act: inactive; MPTP block: inactive; HSP90 refold inh: inactive; HSF1 activator: 59

What do the screens show for `CCn1c(CNC(C)=O)nnc1SCC(=O)c1ccc(Br)cc1`?
Platelet DG rel: inactive; HSF1 inh: inactive; dFosB act: inactive; MPTP block: inactive; HSP90 refold inh: inactive; HSF1 activator: 82

How did O=C1CCCN2N=C(SCC(=O)Nc3ccc(F)cc3F)SC2=N1 do in these assays?
Platelet DG rel: inactive; HSF1 inh: inactive; dFosB act: inactive; MPTP block: inactive; HSP90 refold inh: inactive; HSF1 activator: inactive

What do the screens show for `CC(C)CCNC(=O)CSc1nc2ccccc2c(=O)[nH]1`?
Platelet DG rel: inactive; HSF1 inh: inactive; dFosB act: inactive; MPTP block: inactive; HSP90 refold inh: inactive; HSF1 activator: 55

Results for Cn1ccnc1SCC(=O)N(C1CCCCC1)C1CCCCC1 ?
Platelet DG rel: inactive; HSF1 inh: -68.3; dFosB act: inactive; MPTP block: inactive; HSP90 refold inh: inactive; HSF1 activator: inactive

Results for CCn1c(O)c(/C=N/N=C/c2ccc(OC)cc2)c2cc(C3=NNC(=O)CC3)ccc21 ?
Platelet DG rel: inactive; HSF1 inh: inactive; dFosB act: inactive; MPTP block: inactive; HSP90 refold inh: inactive; HSF1 activator: inactive

How did COc1cccc(-n2nc(-c3ccnn3-c3ccccc3)c(=O)n(C)c2=O)c1 do in these assays?
Platelet DG rel: inactive; HSF1 inh: inactive; dFosB act: inactive; MPTP block: inactive; HSP90 refold inh: inactive; HSF1 activator: inactive

Results for O=C(N/N=C/C(Br)=C/c1ccccc1)c1cccs1 ?
Platelet DG rel: inactive; HSF1 inh: inactive; dFosB act: inactive; MPTP block: inactive; HSP90 refold inh: inactive; HSF1 activator: 130

Results for CN(C)S(=O)(=O)c1ccc2nc(NC(=O)c3cccs3)sc2c1 ?
Platelet DG rel: inactive; HSF1 inh: inactive; dFosB act: inactive; MPTP block: inactive; HSP90 refold inh: inactive; HSF1 activator: inactive

How did COc1ccc2c(c1)CC/C(=C\Nc1ccc3c(c1)OCO3)C2=O do in these assays?
Platelet DG rel: inactive; HSF1 inh: inactive; dFosB act: inactive; MPTP block: inactive; HSP90 refold inh: inactive; HSF1 activator: inactive

How did O=C(O)c1cccc(S(=O)(=O)N2CCC(n3nnc4cc(C(F)(F)F)ccc43)CC2)c1 do in these assays?
Platelet DG rel: inactive; HSF1 inh: inactive; dFosB act: inactive; MPTP block: inactive; HSP90 refold inh: inactive; HSF1 activator: 79

What do the screens show for `COc1ccc(C2CC(c3c(O)cc(C)oc3=O)=NCCS2)c(OC)c1` (stereo not drawn)?
dFosB act: inactive; MPTP block: inactive; HSP90 refold inh: inactive

What do the screens show for `CC1(C)Cc2c(sc(NC(=O)C(=O)N3CCOCC3)c2C(N)=O)CO1`?
Platelet DG rel: inactive; HSF1 inh: inactive; dFosB act: inactive; MPTP block: inactive; HSP90 refold inh: inactive; HSF1 activator: inactive

How did COc1ccc(OC)c(Nc2nc(NCc3ccco3)nc(N)c2[N+](=O)[O-])c1 do in these assays?
Platelet DG rel: inactive; HSF1 inh: inactive; MPTP block: inactive; HSP90 refold inh: inactive; HSF1 activator: inactive

How did COc1cc(-c2nc3cnccn3c2Nc2ccccc2)ccc1O do in these assays?
Platelet DG rel: inactive; HSF1 inh: inactive; dFosB act: inactive; MPTP block: inactive; HSP90 refold inh: inactive; HSF1 activator: 56

How did Clc1ccccc1Nc1nc(NCC2CC2)nc2ccsc12 do in these assays?
MPTP block: inactive

Results for COc1ccc(OC)c(NC(=O)CS(=O)(=O)Cc2nc(-c3ccccc3C)oc2C)c1 ?
Platelet DG rel: 51; HSF1 inh: inactive; dFosB act: inactive; MPTP block: inactive; HSP90 refold inh: inactive; HSF1 activator: inactive

How did O=C(c1ccco1)N1CCN(C2CN(Cc3cn(Cc4ccccc4C(F)(F)F)nn3)S(=O)(=O)C2)CC1 (stereo not drawn) do in these assays?
MPTP block: inactive

How did O=C(O)c1ccccc1C(=O)Nc1ccc(Br)c2cccnc12 do in these assays?
Platelet DG rel: inactive; HSF1 inh: inactive; dFosB act: inactive; MPTP block: inactive; HSP90 refold inh: inactive; HSF1 activator: 51.5

Results for CCOc1c(C)cc(S(=O)(=O)NCc2cccnc2)c(C)c1C ?
Platelet DG rel: inactive; HSF1 inh: -56.1; dFosB act: inactive; MPTP block: inactive; HSP90 refold inh: inactive; HSF1 activator: inactive

How did COC(=O)c1ccc(C(=O)Nc2ccc3nc(-c4ccncc4)[nH]c3c2)cc1 do in these assays?
Platelet DG rel: inactive; HSF1 inh: inactive; dFosB act: 44; MPTP block: inactive; HSP90 refold inh: inactive; HSF1 activator: inactive

Results for Cc1ccc(NC(=O)CN2C(=O)S/C(=C\c3ccccn3)C2=O)cc1 ?
Platelet DG rel: inactive; HSF1 inh: inactive; dFosB act: inactive; MPTP block: inactive; HSP90 refold inh: inactive; HSF1 activator: inactive

Results for Cc1c(CC(=O)N[C@@H](C)C(=O)O)c(=O)oc2cc3c(cc12)CCC(C)(C)O3 ?
Platelet DG rel: inactive; HSF1 inh: inactive; dFosB act: inactive; MPTP block: inactive; HSP90 refold inh: inactive; HSF1 activator: inactive

Results for CCn1c(CNc2ccc(Cl)cc2)nnc1SCC(=O)OC1CCCCC1 ?
Platelet DG rel: inactive; HSF1 inh: inactive; dFosB act: inactive; MPTP block: inactive; HSP90 refold inh: inactive; HSF1 activator: 60

Results for CN(C)NC(=S)NC1CC2CCC1C2 (stereo not drawn) ?
Platelet DG rel: inactive; HSF1 inh: inactive; dFosB act: inactive; MPTP block: inactive; HSP90 refold inh: inactive; HSF1 activator: inactive

How did COCCN1C(=O)C(=O)/C(=C(/O)c2ccc(S(=O)(=O)N3CCOCC3)cc2)C1c1cccc([N+](=O)[O-])c1 (stereo not drawn) do in these assays?
Platelet DG rel: inactive; HSF1 inh: inactive; dFosB act: inactive; MPTP block: inactive; HSP90 refold inh: inactive; HSF1 activator: inactive

What do the screens show for `COC(=O)C[C@](O)(CCCC(C)(C)O)C(=O)O[C@@H]1C(OC)=C[C@]23CCCN2CCc2cc4c(cc2[C@H]13)OCO4`?
Platelet DG rel: inactive; HSF1 inh: -73; HSF1 activator: inactive

What do the screens show for `Cc1ccc(OCC(=O)Nc2ccccc2F)cc1C`?
Platelet DG rel: inactive; HSF1 inh: inactive; dFosB act: inactive; MPTP block: inactive; HSP90 refold inh: inactive; HSF1 activator: inactive
